For 13 compounds, Potency and outcome results are on record in PubChem BioAssay (NCATS).

The target of experiment [1] is Glucagon-like peptide 1 receptor (Homo sapiens) (UniProt P43220). Kind of experiment: qHTS of GLP-1 Receptor Agonists: LOPAC Validation (AID 624148).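 Further: higher luminescence signal means agonism.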 Conditions: GLP-1R agonist cell assay; series mostly up to 46.1 µM. An outline of the steps:
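HEK293 cells stably co-expressing GLP-1R and a cAMP-responsive luciferase reporter, plated 12 hours before compound, then incubated 4-6 hr at 37 deg C. Luminescence read 12 min after detection reagent.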

The nature of experiment [2]: qHTS of Nrf2 Activators: LOPAC Validation (AID 624149). Conditions: Nrf2/ARE reporter cell assay; series mostly up to 46.1 µM. An outline of the steps:
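AREc32 cells carrying an ARE-driven firefly luciferase were grown overnight in OPTI-MEM with 5% FBS, then exposed to compounds for 24 hr at 37 deg C. Luciferase signal was read after 30 min with Steady-Glo at RT.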
(In qHTS, concentration-response curves come from the screen itself.)

Experiment [3] is described as follows: HTS Assay for Allosteric Antagonists of the Human D2 Dopamine Receptor: Hit Validation in HTRF (AID 624455).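 Further: stable D1 dopamine receptor cell line scored for blocking the D1 response.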 Conditions: Cells stably expressing D1 dopamine receptor, inhibition mode; series mostly up to 46.1 µM. An outline of the steps: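 Hits were examined in an HTRF assay using cells stably expressing the D1 dopamine receptor, scoring inhibition of the D1-mediated response. The preceding primary screen tracked calcium flux after an EC80 dopamine addition in force-coupled, inducible Hek293 Trex D2 cells.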
(In TR-FRET formats the signal depends on donor and acceptor labels being close together.)

SMILES strings stand for the structures. Inconclusive results are not listed. A call without a number means that no potency is given here. Active and inactive are the calls of the source. The call rests on the fitted dose curve; in most records, active means well fitted curve in the direction sought with a large enough effect; inconclusive means small, poorly fitted or top-dose-only effect, or another doubt; inactive means no such curve, though single readings can be large; an effect the other way counts as inactive or inconclusive.

Sequence of Glucagon-like peptide 1 receptor (Homo sapiens) (P43220 whole entry, looked up): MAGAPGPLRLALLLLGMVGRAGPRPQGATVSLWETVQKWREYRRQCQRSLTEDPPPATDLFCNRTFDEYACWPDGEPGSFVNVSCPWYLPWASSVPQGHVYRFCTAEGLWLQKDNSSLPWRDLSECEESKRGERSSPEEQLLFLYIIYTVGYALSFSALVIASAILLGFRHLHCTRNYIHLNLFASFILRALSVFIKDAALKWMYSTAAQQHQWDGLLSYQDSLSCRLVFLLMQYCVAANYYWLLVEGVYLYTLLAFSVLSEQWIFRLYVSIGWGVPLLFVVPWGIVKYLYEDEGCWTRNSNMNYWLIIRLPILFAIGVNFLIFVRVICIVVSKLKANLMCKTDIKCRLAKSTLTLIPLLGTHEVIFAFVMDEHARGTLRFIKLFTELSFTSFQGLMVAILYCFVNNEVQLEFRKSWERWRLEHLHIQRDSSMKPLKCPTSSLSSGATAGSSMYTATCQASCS

As for `CC(C)NCC(O)COc1ccc(CCOCC2CC2)cc1` (stereo not drawn), the Potency entry in experiment [1] and in experiment [3] was “inactive” throughout. Moreover, the outcome in experiment [2] was inactive.
As to `Cc1ccccc1N1C(=O)c2cc(S(N)(=O)=O)c(Cl)cc2NC1C` (stereo not drawn), the Potency entry in experiment [1] and in experiment [3] was “inactive” in each case. For the same compound, the call in experiment [2] was inactive.
Regarding `Nc1nc2c(ncn2COC(CO)CO)c(=O)[nH]1`, the Potency entry in experiment [1] and in experiment [3] was “inactive” in each case. Besides, in experiment [2], the compound was called inactive.
In the case of `COc1cc2nc(N3CCN(C(=O)c4ccco4)CC3)nc(N)c2cc1OC`, the Potency result in experiment [1] and in experiment [3] was “inactive” in each case. Also, the compound was called inactive in experiment [2].
Turning to `O=C1c2c(O)ccc(O)c2C(=O)c2c(NCCNCCO)ccc(NCCNCCO)c21`, the Potency result in experiment [1] was “inactive”. In experiment [2], the compound was called inactive.
`OCCN1CCN(CCCN2c3ccccc3Sc3ccc(C(F)(F)F)cc32)CC1`: the Potency entry in experiment [1] and in experiment [3] was “inactive” each time. In addition, the call in experiment [2] was inactive.
As to `NCCc1cnc[nH]1`, the Potency result in experiment [1] and in experiment [3] was “inactive” in each case. Moreover, the outcome in experiment [2] was inactive.
With `CS(=O)(=O)Nc1ccc([N+](=O)[O-])cc1Oc1ccccc1`, the Potency entry in experiment [1] and in experiment [3] was “inactive” in each case. Further, the compound was classed as inactive in experiment [2].
In the case of `CCC1(C)CC(=O)NC1=O` (stereo not drawn), the Potency result in experiment [1] and in experiment [3] was “inactive” each time. The call in experiment [2] was inactive.
For the compound `CN1CCN(CCCN2c3ccccc3Sc3ccc(Cl)cc32)CC1`, the Potency entry in experiment [1] and in experiment [3] was “inactive” in each case. For the same compound, the compound was classed as inactive in experiment [2].
In the case of `CCc1cccc2c3c([nH]c12)C(CC)(CC(=O)O)OCC3` (stereo not drawn), the Potency entry in experiment [1] and in experiment [3] was “inactive” throughout. Moreover, the compound was classed as inactive in experiment [2].
Turning to `NC(=O)OCC(COC(N)=O)c1ccccc1`, the Potency entry in experiment [1] and in experiment [3] was “inactive” each time. Also, in experiment [2], the compound was called inactive.
Consider `Cc1ccc(C(=O)Nc2ccc(S(=O)(=O)O)c3cc(S(=O)(=O)O)cc(S(=O)(=O)O)c23)cc1NC(=O)c1cccc(NC(=O)Nc2cccc(C(=O)Nc3cc(C(=O)Nc4ccc(S(=O)(=O)O)c5cc(S(=O)(=O)O)cc(S(=O)(=O)O)c45)ccc3C)c2)c1`, for which the Potency result in experiment [1] and in experiment [3] was “inactive” in each case. Moreover, in experiment [2], the result was inactive.
